Rv3671c inh = Rv3671c serine protease inhibitors, primary screen, biochemical, fluorescence polarization, M. tuberculosis H37Rv. P9WHR9. inhibition, % at 5.96 µM. 320,000 tested, 0.048% active. AID 2606, 2010; in the data active means inhibition above about 38%;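 further: extracellular domain of Rv3671c used as enzyme; 0% = enzyme with DMSO and 100% = no enzyme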
Target sequence (P9WHR9 whole entry, looked up, the tested form may be a part): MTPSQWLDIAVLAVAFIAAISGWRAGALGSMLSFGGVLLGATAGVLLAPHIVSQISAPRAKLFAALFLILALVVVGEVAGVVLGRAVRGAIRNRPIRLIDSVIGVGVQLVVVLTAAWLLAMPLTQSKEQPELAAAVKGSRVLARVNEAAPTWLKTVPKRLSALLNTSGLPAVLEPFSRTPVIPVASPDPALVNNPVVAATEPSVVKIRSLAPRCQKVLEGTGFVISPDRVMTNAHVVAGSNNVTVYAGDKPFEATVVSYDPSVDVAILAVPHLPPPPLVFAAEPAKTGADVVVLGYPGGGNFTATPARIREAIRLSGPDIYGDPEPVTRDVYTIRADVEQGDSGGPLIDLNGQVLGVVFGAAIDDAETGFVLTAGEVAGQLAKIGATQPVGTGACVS
Mtb betalactam = beta-lactam sensitization of Mtb H37Rv, H37Rv; M. tuberculosis H37Rv growth with meropenem, percent inhibition; inhibition, % at 25 µM; 330,000 tested, 0.27% active; AID 434955, 2010;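 further: growth measured after seven days incubation then overnight dye step; 0% = bacteria only wells and 100% = bacteria with antibiotic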
UGM FP inh = M. tuberculosis UGM enzyme inhibitors, primary screen, biochemical, fluorescence polarization, single point; inhibition, % at 10 µM; purified UGM, fluorescence polarization probe displacement; 320,000 tested, 0.06% active; AID 504406, 2011; UDP-galactopyranose mutase (Mycobacterium tuberculosis (strain ATCC 25618 / H37Rv)), …; in the data active means inhibition above about 10%, passing the limit was not always enough
RecA splice inh = Mtb RecA intein splicing inhibitors, primary screen, biochemical, fluorescence, HTS | cell-free RecA intein splicing | inhibition, % (concentration not given with the values) | 290,000 tested, 0.75% active | AID 2221, 2009; in the data active means inhibition above about 30%;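 further: 0% = vehicle wells and 100% = reference inhibitor control wells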
FBA Mtb inh = Mtb FBA enzyme inhibitors, primary screen, biochemical, fluorescence, strain H37Rv; Fructose-bisphosphate aldolase (Mycobacterium tuberculosis (strain ATCC 25618 / H37Rv)), …; purified M. tuberculosis FBA, fluorescence read-out; inhibition, % at 1 µM; 360,000 tested, 2.3% active; AID 588726, 2011; in the data active means inhibition above about 27%;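 further: 0% = vehicle and 100% = reference inhibitor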
GDH-TPI counter = GDH-TPI coupling enzyme inhibitors, primary screen, artefact control for M. tuberculosis FBA inhibitor project, biochemical, absorbance, full deck. inhibition, % at 4.8 µM. GDH-TPI coupled enzyme counterscreen, NADH absorbance. 360,000 tested, 1.2% active. AID 588335, 2011; in the data active means inhibition above about 30%;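 further: 0% = DMSO wells and 100% = wells lacking the enzyme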
GFP chromo cs = counter-screen: blocks GFP chromophore formation, dose response, counter-screen, biochemical, fluorescence, homogeneous; shares compounds with RecA splice inh; AID 434968, 2010; EC50, µM; 2,100 tested, 83% active; cell-free GFP chromophore formation
The depositor's hits bear a star; u = inconclusive; x = not tested or not shown. A selection: hits, their analogues and other compounds. The true share with any hit is near 4%. Unless noted, how the calls were made is not given here.

SMILES	Rv3671c inh	Mtb betalactam	UGM FP inh	RecA splice inh	FBA Mtb inh	GDH-TPI counter	GFP chromo cs
CC1(C)Nc2ccc(O)cc2-c2c1ssc2=S	0	42	1	93*	-4	3	2.4*
CC1CN(C(=O)CCC(=O)NCc2ccccc2Cl)c2ccccc2S1 (stereo unspecified)	-7	u	5	0	3	9	x
Cc1ccc(SCc2[nH]nc3c2C(c2ccc(C)o2)C(C#N)=C(N)O3)cc1 (stereo unspecified)	-43	u	5	37*	1	4	>12
O=S(=O)(Nc1cc2nc3ccccc3nc2n1Cc1ccccc1)c1ccc(Cl)cc1	-231	-1	-2	60*	12	8	6.3*
CCOC(=O)c1cc2c(=O)n3ccccc3nc2n(CCCOC)c1=NC(=O)c1cccnc1	5	0	-5	-63	x	x	x
CCOC(=O)C1CCC2(CC1)C(C#N)=C(N)Oc1n[nH]c(C)c12 (stereo unspecified)	-4	-6	2	79*	0	-8	>38
Cc1onc(-c2ccccc2)c1C(=O)Nc1nnc(C(C)C)s1	-6	-6	3	-1	-1	1	x
COc1cc(OC)c(N(C)C(=O)c2cc3c(s2)-c2ccccc2S(=O)(=O)C3)cc1Cl	-4	2	-2	-1	4	12	x
COc1ccc(C(=O)Nc2ccc(-c3n[nH]c(=S)o3)cc2)cc1	x	85	0	11	1	15	x
CC(OC(=O)c1cccc(N(C)C)c1)C(=O)N1CCc2ccccc2C1 (stereo unspecified)	5	-5	3	x	-2	4	x
COc1ccc(N/C=C2\CCc3ccccc3C2=O)cc1	-15	82	1	71*	-7	-3	19*
CCN(CC)S(=O)(=O)c1cc(NC(=O)C2CSC3(C)CCC(=O)N23)ccc1C (stereo unspecified)	-3	-7	1	x	1	-2	x
COc1ccc(S(=O)(=O)N2CC(=O)Nc3ccccc32)cc1	-11	-7	1	0	0	15	x
Cc1nc2c(=O)n(C)c(=O)nc-2n(C)n1	-114	100	4	98*	-12	1	0.12*
Cc1[nH]nc2c1C1(CCN(Cc3ccccc3)CC1)C(C#N)=C(N)O2	-2	-8	3	85*	3	12	14*
Cc1ccc(C(=O)N/N=C\c2ccc3c(c2)OCO3)cn1	-1	5	0	-3	3	22	x
O=C(CCc1nc2ccccc2s1)N1CCN(c2ccccc2)CC1	4	9	0	-1	-1	-1	x
COc1ccccc1C(NC(C)=O)c1c(O)ccc2ccc(O)cc12 (stereo unspecified)	0	31	1	79*	7	2	5.1*
O=C(NCCC1=CCCCC1)c1ccc(Cl)c(S(=O)(=O)N2CCCCC2)c1	-6	-30	-2	-1	2	7	x
COCCN1C(=O)Cc2c1nc(N)c1c(N)nc(N3CCN(c4ccc(F)cc4)CC3)c(C#N)c21	7	3	-1	-2	8	13	x
O=C(CSc1nc2ccccc2nc1SCC(=O)N1CCOCC1)N1CCOCC1	4	-20	-1	32*	-1	6	>38
CCOc1ccccc1C1C(C#N)=C(N)Oc2n[nH]c(CC)c21 (stereo unspecified)	2	5	3	32*	3	-1	33*
COc1ccc(C(=O)C2CCCN(C(=O)c3ccnn3C)C2)cc1OC (stereo unspecified)	4	-10	-3	0	0	-2	x
CC(=O)NC(=S)c1c(N)n(Cc2ccccc2)c(=O)n(C)c1=O	0	5	-2	33*	x	x	>38
O=C1/C(=C\c2cc([N+](=O)[O-])ccc2O)SC(=S)N1Cc1ccc(Cl)cc1	-183	24	-4	52*	-6	0	35*
SMILES	Rv3671c inh	Mtb betalactam	UGM FP inh	RecA splice inh	FBA Mtb inh	GDH-TPI counter	GFP chromo cs
CC(=O)Oc1ccccc1N(C(C)=O)S(=O)(=O)c1ccc2ccccc2c1	-2	-7	-1	3	5	8	x
COc1ccc(NC(=O)Cn2ncc(Cl)c(Cl)c2=O)cc1S(=O)(=O)N1CCOCC1	-13	-5	-1	43*	1	13	31*
CC1=CC(C)(C)N2C(=O)C(=Nc3ccc(O)cc3)c3cccc1c32	-30	18	-1	39*	0	8	>38
COc1ccc(-c2cc(C3CCNCC3)[nH]n2)cc1	-8	14	1	2	-1	3	x
CCN1CCN(CCCNC(=O)c2cn(CCOC)c(=O)c3c2c2ccccc2n3C)CC1	-2	-15	-1	1	24	11	x
CCCN1CCN(CCCNC(=O)Cn2nc(C)n3c(cc4cc(OC)ccc43)c2=O)CC1	0	2	2	1	11	3	x
O=C1/C(=C\c2cccc(O)c2O)SC(=S)N1Cc1ccccc1	-10	-1	1	36*	-1	20	39*
O=c1oc2ccc(Cl)cc2cc1-c1ccccc1	1	u	1	-1	1	-3	x
CC(OC(=O)c1ccc(S(=O)(=O)NCc2ccco2)cc1)C(=O)Nc1ccc(Cl)cn1 (stereo unspecified)	-5	10	-2	2	-1	-2	x
COc1cccc(N2CC(C(=O)Nc3nnc(SCC(=O)c4ccccc4)s3)CC2=O)c1 (stereo unspecified)	-18	8	x	94*	1	9	>38
CC(=O)c1ccc(OC2(C)CCN(Cc3csc4ccccc34)C2)cc1 (stereo unspecified)	x	x	x	x	-1	4	x
COc1ccc(S(N)(=O)=O)cc1C(=O)OCC(=O)N1CC(=O)Nc2ccccc21	x	x	x	x	-1	-1	x
CCN(CCN(C)C)C(=O)c1ccc2c(c1NCCO)C(=O)c1ccccc1C2=O	-2	8	0	48*	-6	2	u
CC(C)CC1C(C#N)=C(N)Oc2n[nH]c(-c3ccccc3)c21 (stereo unspecified)	-7	17	3	82*	-5	4	13*
COc1ccc(/C=C2/SC(=S)NC2=O)cc1OCc1ccccc1	-34	88	-2	-1	-1	19	x
Cc1ccccc1OCC(=O)Nc1ccccc1N1CCCCC1	-5	x	1	32*	-1	3	>38
Cc1c(CC(=O)O)c(=O)oc2cc3occ(-c4ccc(F)cc4)c3cc12	2	1	-4	-1	4	10	x
O=C(NCc1cccnc1)/C(=C\c1ccc(-c2ccc(Br)cc2)o1)S(=O)(=O)c1ccccc1	-44	95	0	51*	-1	32*	29*
